Out of some 59,000 compounds screened, about 6,500 (11%) were called active. About 15% were inconclusive and are not listed. Rule as the data show it: active = max dye-equivalent concentration above about 10 nM; inconclusive = mostly about 1.1 nM to 9.6 nM; inactive = weaker than that. The list comes from a sample in which actives are over-represented; it also holds similar structures and randomly drawn compounds.

A short description of this experiment: qHTS Assay for Spectroscopic Profiling in A350 Spectral Region. The settings on record: Compound autofluorescence, 340/450 nm, Alexa 350 dye-equivalents; hits give high values. The text has this: NIH Molecular Libraries Screening Centers Network [MLSCN]
NIH Chemical Genomics Center [NCGC]
Occasionally, the artifactual effect may originate from the compounds own spectral or other biophysical properties which generally tend to track its assay concentration. Pre-screening/profiling the library with respect to the compounds spectral properties should help one exclude false positives early on. While the most informative fluorescent profiling data set is obtained by performing a full excitation and emission scan of each well by using a monochromator-based plate reader, such an approach is practical only on a very limited scale as scanning each well requires long time. An alternative approach, applied here, is to perform plate reader scans using selected excitation and emission wavelength pairs to generate a multidimensional relational database that correlates compound concentration and the respective relative fluorescence intensity at a given wavelength set. A standard curve of Alexa 350 (A 350) present on each plate as six-point concentration series, was used to compute a normalized fluorescence response, termed dye-equivalent concentration, for each compound at each concentration.
NCGC Assay Protocol Summary:
100 mM Tris buffer, pH 8.0
The wells in columns 1 through 4 of a Kalypsys polypropylene 1536-well compound plate were filled with standard solutions of fluorophore corresponding to the spectral region of interest. Solutions of A 350 were placed in the following wells: I1, J1: 3 mM, I2, J2: 300 uM, I3, J3: 30 uM, I4, J4: zero (DMSO), K1, L1: 3 uM, K2, L2: […], K3, L3: 300 nM, K4, L4: zero (DMSO).
Six uL of buffer were dispensed to 1536-well Greiner black plates. Compounds and dye standards (23 nL) were transferred via Kalypsys PinTool. The plates were incubated for 15 min at room temperature, and then read on ViewLux (Perkin-Elmer) High-throughput CCD imager using 340 nm and 450 nm excitation and emission filter set.
Keywords: NIH Roadmap, MLSCN, MLI, MLSMR, qHTS, NCGC, A350, A-350, Fluorescent Profiling.
In general terms: qHTS replaces the single test concentration by a dilution series.
Regarding `Cc1ccc(Cc2nc(-c3cccc(C)c3)no2)cc1`, the max dye-equivalent concentration entry is “inactive”.

Take `CCCNS(=O)(=O)c1ccc(CCC(=O)NCc2cccnc2)cc1`: the max dye-equivalent concentration entry is “inactive”.

For `Cc1nc2cnc(N3CCNCC3)nc2n(Cc2ccc(F)cc2)c1=O`, the max dye-equivalent concentration was 110 nM (active). For `O=C(CCN1C(=O)c2ccncc2C1=O)Nc1ccc2c(c1)OCCO2`, the max dye-equivalent concentration result was “inactive”.

`Cc1ccc(S(=O)(=O)N2CCN(Cc3cccc(C)c3O)CC2)cc1`: the max dye-equivalent concentration entry is “inactive”.

As to `CCn1nc(NC(=O)c2ccco2)c2cc3ccc(C)cc3nc21`, the max dye-equivalent concentration is 86 nM (active). Consider `CCOC(=O)c1cc(-c2ccc(Cl)s2)nc2c1c(C)nn2C`, for which the max dye-equivalent concentration is 240 nM (active). Next, `O=C(C1CCCO1)N(Cc1ccccc1)c1ccccc1` (stereo not given): “inactive”; `COC(=O)c1cc(S(=O)(=O)NC2CCN(Cc3ccccc3)CC2)cn1C`: “inactive”; `CC(C)C(C(=O)NC1CCCCC1)N(CC1CCCO1)C(=O)CNS(=O)(=O)c1ccc(F)cc1` (stereo not given): “inactive”. In the case of `CCc1ccc(NC(=O)CSc2nc3ccccc3c(=O)n2CCN2CCOCC2)cc1`, the max dye-equivalent concentration entry is “inactive”. Turning to `COc1ccc2[nH]c(=O)c(CN(Cc3nnnn3CCc3ccccc3)CC3CCCO3)cc2c1` (stereo not given), the max dye-equivalent concentration is 300 nM (active). Take `COc1ccc(CCNC(=O)C2CCN(c3nn4c(=O)cc(C)nc4s3)CC2)cc1OC`: the max dye-equivalent concentration entry was “inactive”. Turning to `CN(CCC#N)c1ncnc2scc(-c3ccccc3)c12`, the max dye-equivalent concentration entry was “inactive”. In the case of `CCOc1ccc(CN(Cc2ccco2)C(c2cccs2)c2nnnn2C(C)(C)C)cc1` (stereo not given), the max dye-equivalent concentration result was “inactive”.

Consider `CSc1ccc(S(=O)(=O)Nc2cccc(F)c2)cc1`, for which the max dye-equivalent concentration result is “inactive”. For the molecule `Cc1cccn2c(=O)c3cc(C(=O)N4COCC4(C)C)n(C)c3nc12`, the max dye-equivalent concentration was 900 nM (active). `O=C(O)CN1C(=O)CC(Cc2ccccc2)C1=O` (stereo not given): the max dye-equivalent concentration entry was “inactive”. Regarding `CCCCC(=O)Nc1ccc2c(c1)OCCO2`, the max dye-equivalent concentration result was “inactive”. Consider `COCCNc1nc(-n2nc(C)cc2C)nc2sc3c(c12)CCCC3`, for which the max dye-equivalent concentration was 1300 nM (active). In the case of `O=C(CSc1nnc(-c2c[nH]c3ccccc23)n1-c1ccc(F)cc1)NCc1ccco1`, the max dye-equivalent concentration entry was “inactive”.

For `C=C(Br)CN1CCN(CC(=C)Br)CC1`, the max dye-equivalent concentration result was “inactive”. In the case of `COc1ccccc1NC(=O)C1=C(C)Nc2nnnn2C1c1cccc(Br)c1` (stereo not given), the max dye-equivalent concentration result was “inactive”.

With `O=C(O)C1CC(=O)N(Cc2cccnc2)C1` (stereo not given), the max dye-equivalent concentration entry was “inactive”. On to `COc1ccc(OCC(=O)N2CCN(C(=O)COc3ccccc3)CC2)cc1`, for which the max dye-equivalent concentration result is “inactive”.

In the case of `CCOc1ccc(NC(=O)N2CCN(CC)CC2)cc1`, the max dye-equivalent concentration result is “inactive”.

With `COC(=O)C1=C(C)NC(=O)NC1/C=C/c1ccccc1` (stereo not given), the max dye-equivalent concentration result was “inactive”. Regarding `O=C(c1cc(C(F)(F)F)cc(C(F)(F)F)c1)N1CCC2(CCCN(c3ccccn3)C2)CC1`, the max dye-equivalent concentration result was “inactive”.

With `CNC(=O)c1cc2c(ccc3ccccc32)oc1=N`, the max dye-equivalent concentration is 11000 nM (active). In the case of `O=C(CSc1nnc(-c2cccs2)n1Cc1ccco1)c1ccc2c(c1)OCO2`, the max dye-equivalent concentration entry is “inactive”. Consider `CCN1C(=O)/C(=C2\SC(N3CCCCC3)=NC2=O)c2ccccc21`, for which the max dye-equivalent concentration is 17 nM (active). Take `OCCCNCc1ccccn1`: the max dye-equivalent concentration result is “inactive”. Turning to `CS(=O)(=O)N(Cc1nc2sc3c(c2c(=O)[nH]1)CCCC3)C1CCCCC1`, the max dye-equivalent concentration is 44 nM (active). In the case of `COc1ccc(OC)c(C(c2nnnn2C(C)(C)C)N2CCc3ccccc3C2)c1` (stereo not given), the max dye-equivalent concentration entry is “inactive”. Consider `O=P(c1ccc2c(c1)OCCO2)(N1CCOCC1)N1CCOCC1`, for which the max dye-equivalent concentration entry was “inactive”. With `Cc1ccccc1N1C(=O)C2ON(c3ccccc3)C(c3ccncc3)C2C1=O` (stereo not given), the max dye-equivalent concentration entry was “inactive”. Next, `CC(=O)Nc1cccc(-c2cnc3ccccc3n2)c1`: “inactive”; `CCCn1c(=O)c2ccccc2n2c(SCC(=O)/C(C#N)=C(\C)N)nnc12`: “inactive”; `Cc1cccc(-n2c(N)cc(=O)nc2SC(C)C(=O)NC2CCCCC2)c1` (stereo not given): “inactive”. Next, `CCOP1(=O)C=C(C(C)(C)C)OC1c1ccc(F)cc1` (stereo not given): “inactive”; `CCOC(=O)c1cc2cc(C)ccc2[nH]1`: “inactive”; `Cc1cc(C)c2nc(N3CCCC3)c(C#N)cc2c1`: 130 nM (active). Next, `CC1CCc2c(sc(NC(=O)c3ccc(Cn4cc(Br)cn4)o3)c2C(N)=O)C1` (stereo not given): 110 nM (active); `Cc1ccc(OCC(=O)Nc2ccc(-c3nc4ncccc4o3)cc2)cc1`: 25 nM (active); `C[C@@H](N)[C@@H](C)Cc1ccccc1`: “inactive”. As to `O=C(/C=N/O)Nc1ccccc1`, the max dye-equivalent concentration result is “inactive”. To `Cc1ccc(-n2nc(-c3ccco3)cc2C(=O)NCc2cccnc2)cc1` belongs “inactive”.

Take `C[C@H]1O[C@@H](CC(=O)O)Cc2c1c(O)c1c(O)cc(-c3cc(=O)c4c(=O)c5c(c(=O)c=4c3=O)C[C@H](CC(=O)O)O[C@@H]5C)c(O)c1c2O`: the max dye-equivalent concentration entry was “inactive”. As to `COc1ccc2[nH]cc(CCNc3ncnc4ccc(-c5ccc(C(=O)N(C)C)cc5)cc34)c2c1`, the max dye-equivalent concentration result is “inactive”.

Consider `O=C(CSc1nnc(-c2ccc(NS(=O)(=O)c3ccccc3)cc2)o1)NCC1CCCO1` (stereo not given), for which the max dye-equivalent concentration entry was “inactive”.

Turning to `O=C(CSc1nnc(Cc2ccccc2)n1-c1ccccc1)N1CCOCC1`, the max dye-equivalent concentration entry is “inactive”. On to `Cc1noc(C)c1-c1nccc(N2CCOCC2)n1`, for which the max dye-equivalent concentration entry was “inactive”.

Consider `COc1ccc(-c2nnn(CC(=O)N(CCO)C(C(=O)NC3CCCC3)c3ccc(F)cc3)n2)cc1` (stereo not given), for which the max dye-equivalent concentration result was “inactive”. To `Clc1cccc(-c2nc3nc4ccccc4nc3n2Cc2ccco2)c1` belongs 150 nM (active); to `COc1ccc2c(c1)CCc1c(C(=O)N3CCc4ccccc4C3)noc1-2`, “inactive”.

The record behind these values is PubChem BioAssay AID590 (National Center for Advancing Translational Sciences (NCATS), 2007).
